Laboratory results from PubChem BioAssay AID1159580 (chemical genetic matrix, 2015).
The campaign covered roughly 5,500 compounds. About 2,000 (36%) were called active. About 18% were inconclusive and are not listed. The list shows a part of the results. Unmarked numbers belong to inactive results. No stated cut-off is given here; in the data, active means normalized growth mostly below about 0.91 (no sharp cut-off); inconclusive means no clear call, values can overlap the other calls; inactive means mostly above about 0.92.

Assay: chemical genetic growth profiling, strain panel (AID 1159580);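 further: tested at 20 µM; growth read once vehicle control cultures reached saturation at 30 °C; 1 = growth at the plate median or of vehicle wells; lower values mean less growth of the strain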
Conditions: S. cerevisiae deletion strains, growth OD

Q: With `O=C(O)CCC(=O)Nc1ccc(S(=O)(=O)Nc2nccs2)cc1` as the molecule, how does the normalized growth (locus YAL021C, strain ccr4, active compounds read low) read?
A: 1

Q: What about the normalized growth (locus YAL026C, strain drs2, active compounds read low) of the same molecule?
A: 1

Q: What about the normalized growth (locus YAL030W, strain snc1, active compounds read low) of the same molecule?
A: 1.03

Q: And the normalized growth (locus YBL061C, strain skt5, active compounds read low)?
A: 0.994

Q: And the normalized growth (locus YBR009C, strain hhf1, active compounds read low)?
A: 1.02

Q: And the normalized growth (locus YBR023C, strain chs3, active compounds read low)?
A: 0.993

Q: What about the normalized growth (locus YBR171W, strain sec66, active compounds read low) of the same molecule?
A: 0.997

Q: And the normalized growth (locus YBR231C, strain swc5, active compounds read low)?
A: 0.996

Q: And the normalized growth (locus YBR279W, strain paf1, active compounds read low)?
A: 0.989

Q: What about the normalized growth (locus YCL011C, strain gbp2, active compounds read low) of the same molecule?
A: 0.728 (active)

Q: And the normalized growth (locus YCL016C, strain dcc1, active compounds read low)?
A: 0.985

Q: And the normalized growth (locus YCL061C, strain MRC1, active compounds read low)?
A: 0.996

Q: And the normalized growth (locus YCL069W, strain vba3, active compounds read low)?
A: 1

Q: What about the normalized growth (locus YCR088W, strain abp1, active compounds read low) of the same molecule?
A: 0.994

Q: What about the normalized growth (locus YDL005C, strain med2, active compounds read low) of the same molecule?
A: 0.987

Q: What about the normalized growth (locus YDL040C, strain nat1, active compounds read low) of the same molecule?
A: 0.999

Q: And the normalized growth (locus YDR001C, strain nth1, active compounds read low)?
A: 1

Q: What about the normalized growth (locus YDR069C, strain doa4, active compounds read low) of the same molecule?
A: 1

Q: What about the normalized growth (locus YDR137W, strain rgp1, active compounds read low) of the same molecule?
A: 0.989

Q: And the normalized growth (locus YDR159W, strain sac3, active compounds read low)?
A: 0.922

Q: And the normalized growth (locus YDR195W, strain ref2)?
A: 0.967

Q: What about the normalized growth (locus YDR297W, strain sur2, active compounds read low) of the same molecule?
A: 1.01

Q: What about the normalized growth (locus YDR334W, strain swr1, active compounds read low) of the same molecule?
A: 0.989

Q: And the normalized growth (locus YDR335W, strain msn5, active compounds read low)?
A: 0.992

Q: What about the normalized growth (locus YDR392W, strain spt3, active compounds read low) of the same molecule?
A: 0.912

Q: What about the normalized growth (locus YEL003W, strain gim4, active compounds read low) of the same molecule?
A: 1.02

Q: And the normalized growth (locus YEL037C, strain rad23, active compounds read low)?
A: 1.01

Q: And the normalized growth (locus YEL061C, strain CIN8 (second series), active compounds read low)?
A: 1.02

Q: What about the normalized growth (locus YER015W, strain faa2, active compounds read low) of the same molecule?
A: 1

Q: And the normalized growth (locus YER016W, strain bim1, active compounds read low)?
A: 0.981

Q: What about the normalized growth (locus YER111C, strain swi4, active compounds read low) of the same molecule?
A: 1.01

Q: What about the normalized growth (locus YER155C, strain BEM2 (second series), active compounds read low) of the same molecule?
A: 0.981

Q: And the normalized growth (locus YFR010W, strain ubp6, active compounds read low)?
A: 1

Q: What about the normalized growth (locus YGL167C, strain pmr1, active compounds read low) of the same molecule?
A: 0.995

Q: What about the normalized growth (locus YGL173C, strain kem1, active compounds read low) of the same molecule?
A: 0.987

Q: What about the normalized growth (locus YGL227W, strain vid30, active compounds read low) of the same molecule?
A: 0.994

Q: What about the normalized growth (locus YGL240W, strain doc1, active compounds read low) of the same molecule?
A: 1

Q: What about the normalized growth (locus YGL253W, strain hxk2, active compounds read low) of the same molecule?
A: 1

Q: And the normalized growth (locus YHR013C, strain ard1, active compounds read low)?
A: 0.983

Q: What about the normalized growth (locus YHR027C, strain rpn1, active compounds read low) of the same molecule?
A: 0.991

Q: And the normalized growth (locus YHR030C, strain SLT2, active compounds read low)?
A: 1.04

Q: What about the normalized growth (locus YHR079C, strain IRE1, active compounds read low) of the same molecule?
A: 1.06

Q: What about the normalized growth (locus YHR142W, strain chs7, active compounds read low) of the same molecule?
A: 1

Q: And the normalized growth (locus YJL092W, strain hpr5, active compounds read low)?
A: 1

Q: And the normalized growth (locus YJL095W, strain BCK1 (second series), active compounds read low)?
A: 0.996

Q: What about the normalized growth (locus YJL095W, strain BCK1, active compounds read low) of the same molecule?
A: 1.01

Q: And the normalized growth (locus YJL115W, strain asf1, active compounds read low)?
A: 0.997

Q: What about the normalized growth (locus YJL129C, strain trk1, active compounds read low) of the same molecule?
A: 0.994

Q: And the normalized growth (locus YJL154C, strain vps35, active compounds read low)?
A: 0.99

Q: And the normalized growth (locus YJL164C, strain tpk1, active compounds read low)?
A: 0.998

Q: And the normalized growth (locus YJL166W, strain qcr8, active compounds read low)?
A: 1

Q: And the normalized growth (locus YJL187C, strain SWE1, active compounds read low)?
A: 1.01

Q: What about the normalized growth (locus YJR066W, strain TOR1, active compounds read low) of the same molecule?
A: 0.998

Q: And the normalized growth (locus YKL160W, strain elf1, active compounds read low)?
A: 1.01

Q: What about the normalized growth (locus YKR026C, strain gcn3, active compounds read low) of the same molecule?
A: 1

Q: And the normalized growth (locus YKR091W, strain srl3, active compounds read low)?
A: 0.998

Q: And the normalized growth (locus YLL001W, strain dnm1, active compounds read low)?
A: 1.01

Q: And the normalized growth (locus YLL026W, active compounds read low)?
A: 0.987

Q: And the normalized growth (locus YLL041C, strain sdh2, active compounds read low)?
A: 1.01

Q: What about the normalized growth (locus YLR027C, strain aat2, active compounds read low) of the same molecule?
A: 1.01

Q: What about the normalized growth (locus YLR113W, strain HOG1, active compounds read low) of the same molecule?
A: 1.02

Q: And the normalized growth (locus YLR221C, strain rsa3, active compounds read low)?
A: 1

Q: And the normalized growth (locus YLR258W, strain gsy2, active compounds read low)?
A: 0.993

Q: What about the normalized growth (locus YLR262C, strain YPT6 (second series), active compounds read low) of the same molecule?
A: 1.01

Q: And the normalized growth (locus YLR320W, strain mms22, active compounds read low)?
A: 0.976

Q: What about the normalized growth (locus YLR342W, strain FKS1, active compounds read low) of the same molecule?
A: 1

Q: What about the normalized growth (locus YLR357W, strain rsc2, active compounds read low) of the same molecule?
A: 0.991

Q: What about the normalized growth (locus YLR370C, strain arc18, active compounds read low) of the same molecule?
A: 1

Q: And the normalized growth (locus YLR384C, strain iki3, active compounds read low)?
A: 1

Q: And the normalized growth (locus YML120C, strain ndi1, active compounds read low)?
A: 1.02

Q: And the normalized growth (locus YMR058W, strain fet3, active compounds read low)?
A: 1

Q: And the normalized growth (locus YMR125W, strain sto1, active compounds read low)?
A: 0.977

Q: What about the normalized growth (locus YMR129W, active compounds read low) of the same molecule?
A: 0.977

Q: What about the normalized growth (locus YMR205C, strain PFK2, active compounds read low) of the same molecule?
A: 0.985

Q: What about the normalized growth (locus YMR231W, strain pep5, active compounds read low) of the same molecule?
A: 1

Q: And the normalized growth (locus YNL071W, strain lat1, active compounds read low)?
A: 1.01

Q: What about the normalized growth (locus YNL183C, strain NPR1, active compounds read low) of the same molecule?
A: 0.968

Q: And the normalized growth (locus YNL209W, strain ssb2, active compounds read low)?
A: 1

Q: And the normalized growth (locus YNL248C, strain rpa49, active compounds read low)?
A: 1.02

Q: What about the normalized growth (locus YNL322C, strain KRE1 (second series), active compounds read low) of the same molecule?
A: 0.966

Q: What about the normalized growth (locus YNR049C, strain mso1, active compounds read low) of the same molecule?
A: 0.999

Q: What about the normalized growth (locus YOR001W, strain rrp6, active compounds read low) of the same molecule?
A: 0.998

Q: And the normalized growth (locus YOR070C, strain gyp1, active compounds read low)?
A: 0.998

Q: And the normalized growth (locus YOR080W, strain dia2, active compounds read low)?
A: 0.987

Q: And the normalized growth (locus YOR083W, strain WHI5, active compounds read low)?
A: 0.938

Q: What about the normalized growth (locus YOR106W, strain vam3, active compounds read low) of the same molecule?
A: 0.979

Q: What about the normalized growth (locus YOR231W, strain MKK1, active compounds read low) of the same molecule?
A: 1.07

Q: What about the normalized growth (locus YOR265W, strain rbl2, active compounds read low) of the same molecule?
A: 1.01

Q: And the normalized growth (locus YOR270C, strain vph1, active compounds read low)?
A: 1.03

Q: And the normalized growth (locus YOR290C, strain snf2, active compounds read low)?
A: 0.984

Q: And the normalized growth (locus YPL051W, strain arl3, active compounds read low)?
A: 0.995

Q: And the normalized growth (locus YPL078C, strain atp4, active compounds read low)?
A: 0.984

Q: And the normalized growth (locus YPL106C, strain sse1, active compounds read low)?
A: 0.944

Q: What about the normalized growth (locus YPL240C, strain hsp82, active compounds read low) of the same molecule?
A: 0.995

Q: What about the normalized growth (locus YPL256C, strain CLN2, active compounds read low) of the same molecule?
A: 1.01
